# Test results: PubChem BioAssay (NCATS)
# Values without a mark were called inactive. A call without a number means that no potency is given here. Calls of active or inactive are those of the source. Calls come from the whole dose curve; as a rule, active = well fitted inhibition curve with a large enough effect; inconclusive = small, poorly fitted or top-dose-only effect; inactive = flat fitted curve, though single readings scatter.
# Test system: Nanoluciferase (engineered Oplophorus gracilirostris luciferase)
# Assay: Primary Nanoluciferase (NLuc) qHTS assay for identification of artifact compounds. (AID 1845222);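 note: NLuc secreted into diluted conditioned medium of S16 cells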
# Details: NLuc-conditioned medium, Nano-Glo luminescence, 5 min; series mostly up to 54.1 µM
# Method in brief: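 Using secreted nanoluciferase in S16 culture medium (0.22 um filtered, 1:55 dilution), compounds were preincubated 15 min at RT. Signal was generated with Nano-Glo reagent (1:100) over 5 min.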
SMILES,Potency,"activity, negative = inhibition"
COc1ccc(CCc2nc3cc(-c4c(C)noc4C)ccc3n2C[C@H](C)N2CCOCC2)cc1Cl,inactive,–
O=C(O)c1cc(C(F)(F)F)ccc1N1CC[C@H](OCc2ccccn2)C1,inactive,–
CC/C=C/C(O)C(O)C1=C(C)C(=O)C2(O1)C(=O)NC(OC)(C(=O)c1ccccc1)C2O (stereo unspecified),inactive,–
CC1CC2OCC3(O)CCC(O)C(C14CC(c1ccoc1)OC4=O)C23CO (stereo unspecified),inactive,–
CN[C@H](CNC(=O)N1CCC[C@@H]([C@@H](OCCNC(=O)OC)c2cccc(Cl)c2)C1)C[C@H]1CCCOC1,inactive,–
O=C(OC1C=C(CO)C2C(OC3OC(CO)C(O)C(O)C3O)OC=CC12O)c1ccc(O)cc1 (stereo unspecified),inactive,–
C[C@H]1CC[C@@]2(OC1)O[C@H]1CC3C4CC[C@H]5C[C@@H](O[C@@H]6O[C@H](CO)[C@H](O[C@@H]7O[C@H](CO)[C@@H](O)[C@H](O[C@@H]8OC[C@@H](O)[C@H](O)[C@H]8O)[C@H]7O[C@@H]7O[C@H](CO)[C@@H](O)[C@H](O)[C@H]7O)[C@H](O)[C@H]6O)[C@H](O)C[C@]5(C)C4=CC(=O)[C@]3(C)[C@H]1[C@@H]2C (stereo partly specified),–,0% [at 11.6 µM]
Cc1ccc2[nH]c(=O)c(C3=NN(C(=O)CCC(=O)O)C(c4ccc(Br)cc4)C3)c(-c3ccccc3)c2c1 (stereo unspecified),inactive,–
CC(=O)OC1CC2(C)C(CCC(C)C23Cc2c(O)cc4c(c2O3)CNC4=O)C(C)(C)C1O (stereo unspecified),inactive,–
COc1cc(C2CC(=O)Nc3c2cc(Br)c2ccccc32)cc(OC)c1OC (stereo unspecified),inactive,–
O=C(O)CCc1c(C(=O)O)[nH]c2cc(Cl)cc(Cl)c12,inactive,–
